Experimental findings from PubChem BioAssay AID585 (National Center for Advancing Translational Sciences (NCATS), 2007) are described below.

The structures appear in SMILES notation. In all, about 71,000 compounds went through this assay and about 1,300 (1.8%) were called active. The sample holds actives, similar compounds and a random draw of the others, so the mix is not that of the screen. Unmarked numbers belong to inactive results. Calls follow the shape of the full dose curve.
Potency is read from the fitted curve at half-maximal effect.

For this test, the target named is Beta-lactamase (Escherichia coli (strain K12)) (UniProt P00811). The test is described as follows: Promiscuous and Specific Inhibitors of AmpC Beta-Lactamase (assay without detergent). As to activity change, negative = inhibition: % of control where 0% means no effect. To be noted: AmpC nitrocefin hydrolysis, absorbance 480 nm, no detergent; series mostly up to 28.7 µM; activity change, negative = inhibition: at the top concentration. As to the method: NIH Molecular Libraries Screening Centers Network [MLSCN]
Beta-lactamase (Escherichia coli (strain K12)), sequence (P00811 whole entry, looked up): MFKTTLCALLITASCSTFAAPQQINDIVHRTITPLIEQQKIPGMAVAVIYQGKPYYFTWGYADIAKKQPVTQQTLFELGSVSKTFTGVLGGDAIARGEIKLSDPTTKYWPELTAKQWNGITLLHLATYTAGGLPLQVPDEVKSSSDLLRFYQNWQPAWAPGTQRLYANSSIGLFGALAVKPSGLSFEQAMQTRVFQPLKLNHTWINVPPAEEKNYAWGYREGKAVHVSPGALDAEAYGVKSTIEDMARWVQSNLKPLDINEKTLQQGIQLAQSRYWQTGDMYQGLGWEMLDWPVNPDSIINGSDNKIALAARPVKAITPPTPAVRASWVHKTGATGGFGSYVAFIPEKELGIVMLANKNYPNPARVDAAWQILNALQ
NIH Chemical Genomics Center [NCGC]
PI Name: Shoichet, Brian K.
This aggregation profiling approach exploits the sensitivity of aggregate formation to detergent. Inhibition of b-lactamase is measured in the presence and absence of 0.01% Triton X-100. See Pubchem assay "Promiscuous and Specific Inhibitors of AmpC Beta-Lactamase (assay with detergent)" for related screen. Compounds that inhibit only in the absence of detergent are considered likely promiscuous aggregators.
A screen of 1,030 compounds was performed in Brian Shoichet's lab in 96-well format. AmpC activity was measured by following the absorbance at 480 nm. Nitrocefin is a chromogenic substrate: while nitrocefin is yellow (lmax 390 nm), the product of its hydrolysis is red (lmax 486 nm, 17,000 M-1). AmpC beta lactamase was provided by Brian Shoichet and Brian Feng, UCSF.
NCGC Assay Protocol Summary:
20 mM phosphate buffer, pH 7.0
Triton X-100: No Detergent screen: 0.0001%, Detergent screen: 0.01%.
Buffer in columns 3 and 4 as negative control (no enzyme).
5.3 nM AmpC in columns 1, 2, 5-48. Titration of UCSF compound 9 control (from 10 mM, then 1:2) pin-transferred to column 2. Column 1 is neutral (100% activity).
Six uL of reagents were dispensed to 1536-well Greiner black clear bottom plates. Compounds and controls (23 nL) were transferred via Kalypsys PinTool. The plates were incubated for 15 min at room temperature, and then 2 uL of 800 uM solution of nitrocefin was added to start the reaction. The plates were immediately transferred to and read every 20 seconds for 4 min on ViewLux (Perkin-Elmer) High-throughput CCD imager using 480 nm absorbance protocol. During dispense, reagent bottles were kept submerged into 4 deg C water bath.
Keywords: NIH Roadmap, MLSCN, MLI, MLSMR, qHTS, NCGC, AmpC Beta-Lactamase, Aggregation.
With `COc1cccc(NC(=O)C2CCCN2C(=O)OCc2ccccc2)c1` (stereo not drawn), the “activity change, negative = inhibition” value is 9.3%. For the molecule `O=C1CC2(CCCCC2)Oc2ccc(OCC(=O)N3CCOCC3)cc21`, the “activity change, negative = inhibition” value was 54.1%.

On to `CCc1nnc(NC(=O)CSc2nnc(Cc3ccccc3)n2-c2ccc(OC)cc2)s1`, for which the “activity change, negative = inhibition” value is 49%. On to `Cc1nc2nc(SCC(=O)NCc3ccco3)nn2c(C)c1Cc1ccccc1`, for which the “activity change, negative = inhibition” value was 31.6%.

As to `CC(C)(C)NC(=O)NC(=O)COC(=O)Cn1c(C(F)(F)F)nc2ccccc21`, the “activity change, negative = inhibition” value was 24%. Regarding `CCOC(=O)Cc1csc(NC(=O)C(C)(C)C)n1`, the “activity change, negative = inhibition” value was 4.6%. In the case of `CCOC(=O)c1sc(=S)n2c1[nH]c(=O)c1ccc(C(=O)OC)cc12`, the Potency is 12.6 µM (active). Turning to `CN1CCN(CCCNC(=O)c2cc3c(=O)oc4ccccc4c3s2)CC1`, the “activity change, negative = inhibition” value was 13.6%. `CCOc1ccc(-n2c(SC(C)C(=O)OC)nc3c(c2=O)SCC3)cc1` (stereo not drawn): the “activity change, negative = inhibition” value was 47.2%. Still for that read-out and setting: next, `CCCc1nnc(NC(=O)CN2C(=O)c3ccccc3S2(=O)=O)s1`: -10.1%. For `CCOC(=O)Cc1csc(NC(=O)CSc2nc(C)cc(=O)[nH]2)n1`, the “activity change, negative = inhibition” value was -14.8%. Regarding `O=C1CN(C(=O)COC(=O)C2CC(=O)N(Cc3ccco3)C2)c2ccccc2N1` (stereo not drawn), the “activity change, negative = inhibition” value is 6%. Regarding `CCOC(=O)CSC1=C(C#N)C(c2ccco2)C(C(=O)OCc2ccccc2)=C(C)N1` (stereo not drawn), the “activity change, negative = inhibition” value was -9.8%. Turning to `Cc1ccc(-c2nc(CS(=O)CC(=O)NC3CCCC3)c(C)o2)cc1` (stereo not drawn), the Potency was 3.98 µM [single pt active] (active). Take `CCOc1ccc(OCC)c(NC(=O)C2CCN(S(=O)(=O)c3c(C)noc3C)CC2)c1`: the “activity change, negative = inhibition” value was 70.7%. As to `CC(=O)Oc1ccc2c(C)c(CC(C)O)c(=O)oc2c1` (stereo not drawn), the “activity change, negative = inhibition” value was 0.7%. For the molecule `Cc1nc(C)c(C(=O)Nc2ccc(C)c(F)c2)o1`, the “activity change, negative = inhibition” value is -4%. On the same count and under the same terms, next, `CCOC(=O)CNC(=O)CSc1nnc(COc2ccc(Cl)cc2)n1CC`: 52.9%. With `CC1CCN(c2oc(-c3ccccc3F)nc2C#N)CC1`, the “activity change, negative = inhibition” value was 11.5%. On to `CCOC(=O)N1CCC(Nc2c(NCCN3CCN(c4cccc(Cl)c4)CC3)c(=O)c2=O)CC1`, for which the Potency is 3.98 µM [single pt active] (active). In the case of `CCOC(=O)N1CCC(Nc2c(NCCCN3CCN(c4ccc(OC)cc4)CC3)c(=O)c2=O)CC1`, the “activity change, negative = inhibition” value is 45.6%. Regarding `CC1=C2C(=O)OC(c3ccoc3)C2(C)CCC1` (stereo not drawn), the “activity change, negative = inhibition” value was -1.9%. As for `Cc1ccc(NC(=O)C2CC(c3ccc(F)cc3)=NO2)cc1` (stereo not drawn), the “activity change, negative = inhibition” value was 9.7%. On the same count and under the same terms, for `O=C(NCCc1ccccn1)c1ccc(COc2ccccc2)o1` the value was 31.1%; for `COc1ccccc1NC(=O)C1=C(C)Nc2nnnn2C1c1cccc(Br)c1` (stereo not drawn), 12.1%. `Cc1noc(C)c1S(=O)(=O)N(CC(=O)Nc1ccc2c(c1)OCCO2)c1ccc(C(C)C)cc1`: the “activity change, negative = inhibition” value was -4.4%. Consider `Cc1ccc2nc(NC(=O)C3CCN(S(=O)(=O)c4ccc5c(c4)oc(=O)n5C)CC3)sc2c1`, for which the Potency is 3.98 µM [single pt active] (active).

Regarding `O=C(NCc1ccco1)C1CCCN(S(=O)(=O)c2cnc[nH]2)C1` (stereo not drawn), the Potency is 3.98 µM [single pt active] (active).
